Test results as given in PubChem BioAssay AID1159580 (chemical genetic matrix, 2015).
About 2,000 (36%) of roughly 5,500 compounds were called active. Another 18% or so got no clear call; they are omitted. No stated cut-off is given here; in the data, active means normalized growth mostly below about 0.91 (no sharp cut-off); inconclusive means no clear call, values can overlap the other calls; inactive means mostly above about 0.92. Some of the results follow.

Assay: chemical genetic growth profiling, strain panel (AID 1159580);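 further: tested at 20 µM; growth read once vehicle control cultures reached saturation at 30 °C; 1 = growth at the plate median or of vehicle wells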
Settings: growth OD

Measured: normalized growth

CC(=O)CCCCn1c(=O)c2c(ncn2C)n(C)c1=O
inactive: S. cerevisiae deletion strains, locus YJR066W, strain TOR1, stronger effect = lower value 0.958 | S. cerevisiae deletion strains, locus YJR075W, strain HOC1, stronger effect = lower value 1.01 | S. cerevisiae deletion strains, locus YKL009W, strain mrt4, stronger effect = lower value 0.994 | S. cerevisiae deletion strains, locus YKL068W, stronger effect = lower value 0.997 | S. cerevisiae deletion strains, locus YKL085W, strain MDH1 (second series), stronger effect = lower value 1 | S. cerevisiae deletion strains, locus YKL085W, strain MDH1, stronger effect = lower value 1 | S. cerevisiae deletion strains, locus YKL160W, strain elf1, stronger effect = lower value 1.02 | S. cerevisiae deletion strains, locus YKL190W, strain CNB1, stronger effect = lower value 1.02 | S. cerevisiae deletion strains, locus YKR001C, strain vps1, stronger effect = lower value 1.02 | S. cerevisiae deletion strains, locus YKR026C, strain gcn3, stronger effect = lower value 1.01 | S. cerevisiae deletion strains, locus YKR091W, strain srl3, stronger effect = lower value 1.01 | S. cerevisiae deletion strains, locus YLL001W, strain dnm1, stronger effect = lower value 1.01 | S. cerevisiae deletion strains, locus YLL026W, stronger effect = lower value 1.01 | S. cerevisiae deletion strains, locus YLL041C, strain sdh2, stronger effect = lower value 1.01 | S. cerevisiae deletion strains, locus YLR027C, strain aat2, stronger effect = lower value 1 | S. cerevisiae deletion strains, locus YLR039C, strain RIC1, stronger effect = lower value 1.03 | S. cerevisiae deletion strains, locus YLR058C, strain SHM2, stronger effect = lower value 1.02 | S. cerevisiae deletion strains, locus YLR102C, strain apc9, stronger effect = lower value 0.997 | S. cerevisiae deletion strains, locus YLR113W, strain HOG1, stronger effect = lower value 1 | S. cerevisiae deletion strains, locus YLR221C, strain rsa3, stronger effect = lower value 1.02 | S. cerevisiae deletion strains, locus YLR258W, strain gsy2, stronger effect = lower value 1.01 | S. cerevisiae deletion strains, locus YLR262C, strain YPT6 (second series), stronger effect = lower value 1.01 | S. cerevisiae deletion strains, locus YLR262C, strain YPT6, stronger effect = lower value 1.09 | S. cerevisiae deletion strains, locus YLR268W, strain sec22, stronger effect = lower value 1.01 | S. cerevisiae deletion strains, locus YLR320W, strain mms22, stronger effect = lower value 1.03 | S. cerevisiae deletion strains, locus YLR330W, strain CHS5, stronger effect = lower value 1.01 | S. cerevisiae deletion strains, locus YLR342W, strain FKS1 (second series), stronger effect = lower value 0.979 | S. cerevisiae deletion strains, locus YLR342W, strain FKS1, stronger effect = lower value 1.01 | S. cerevisiae deletion strains, locus YLR357W, strain rsc2, stronger effect = lower value 1.07 | S. cerevisiae deletion strains, locus YLR370C, strain arc18, stronger effect = lower value 1.02 | S. cerevisiae deletion strains, locus YLR371W, strain rom2, stronger effect = lower value 0.993 | S. cerevisiae deletion strains, locus YLR384C, strain iki3, stronger effect = lower value 1.02 | S. cerevisiae deletion strains, locus YLR418C, strain cdc73, stronger effect = lower value 0.982 | S. cerevisiae deletion strains, locus YML016C, strain PPZ1, stronger effect = lower value 1.02 | S. cerevisiae deletion strains, locus YML032C, strain rad52, stronger effect = lower value 0.997 | S. cerevisiae deletion strains, locus YML120C, strain ndi1, stronger effect = lower value 1.02 | S. cerevisiae deletion strains, locus YML124C, strain tub3, stronger effect = lower value 0.996 | S. cerevisiae deletion strains, locus YMR058W, strain fet3, stronger effect = lower value 1.02 | S. cerevisiae deletion strains, locus YMR078C, strain ctf18, stronger effect = lower value 0.996 | S. cerevisiae deletion strains, locus YMR125W, strain sto1, stronger effect = lower value 1.02 | S. cerevisiae deletion strains, locus YMR129W, stronger effect = lower value 1.01 | S. cerevisiae deletion strains, locus YMR205C, strain PFK2, stronger effect = lower value 1.04 | S. cerevisiae deletion strains, locus YMR223W, strain ubp8, stronger effect = lower value 0.975 | S. cerevisiae deletion strains, locus YMR231W, strain pep5, stronger effect = lower value 1.02 | S. cerevisiae deletion strains, locus YMR307W, strain GAS1, stronger effect = lower value 0.995 | S. cerevisiae deletion strains, locus YNL067W, strain RPL9B, stronger effect = lower value 1.04 | S. cerevisiae deletion strains, locus YNL071W, strain lat1, stronger effect = lower value 1.01 | S. cerevisiae deletion strains, locus YNL128W, strain TEP1, stronger effect = lower value 0.998 | S. cerevisiae deletion strains, locus YNL175C, strain NOP13, stronger effect = lower value 1.02 | S. cerevisiae deletion strains, locus YNL183C, strain NPR1, stronger effect = lower value 0.924 | S. cerevisiae deletion strains, locus YNL197C, strain WHI3, stronger effect = lower value 1.01 | S. cerevisiae deletion strains, locus YNL209W, strain ssb2, stronger effect = lower value 1.01 | S. cerevisiae deletion strains, locus YNL224C, strain SQS1, stronger effect = lower value 1 | S. cerevisiae deletion strains, locus YNL233W, strain BNI4, stronger effect = lower value 1.02 | S. cerevisiae deletion strains, locus YNL248C, strain rpa49, stronger effect = lower value 1.01 | S. cerevisiae deletion strains, locus YNL250W, strain rad50, stronger effect = lower value 1.02 | S. cerevisiae deletion strains, locus YNL271C, strain bni1, stronger effect = lower value 1 | S. cerevisiae deletion strains, locus YNL298W, strain CLA4, stronger effect = lower value 1 | S. cerevisiae deletion strains, locus YNL307C, strain MCK1, stronger effect = lower value 0.99 | S. cerevisiae deletion strains, locus YNL322C, strain KRE1 (second series), stronger effect = lower value 1.02 | S. cerevisiae deletion strains, locus YNL322C, strain KRE1, stronger effect = lower value 1.01 | S. cerevisiae deletion strains, locus YNR049C, strain mso1, stronger effect = lower value 1.01 | S. cerevisiae deletion strains, locus YNR052C, strain pop2, stronger effect = lower value 1.01 | S. cerevisiae deletion strains, locus YOL006C, strain TOP1, stronger effect = lower value 1.08 | S. cerevisiae deletion strains, locus YOL012C, strain htz1 1.51 | S. cerevisiae deletion strains, locus YOL147C, strain pex11, stronger effect = lower value 1 | S. cerevisiae deletion strains, locus YOR001W, strain rrp6, stronger effect = lower value 1.04 | S. cerevisiae deletion strains, locus YOR061W, strain CKA2, stronger effect = lower value 1.02 | S. cerevisiae deletion strains, locus YOR069W, strain VPS5, stronger effect = lower value 1.01 | S. cerevisiae deletion strains, locus YOR070C, strain gyp1, stronger effect = lower value 1.01 | S. cerevisiae deletion strains, locus YOR080W, strain dia2, stronger effect = lower value 1.02 | S. cerevisiae deletion strains, locus YOR083W, strain WHI5 (second series), stronger effect = lower value 1.05 | S. cerevisiae deletion strains, locus YOR083W, strain WHI5, stronger effect = lower value 1 | S. cerevisiae deletion strains, locus YOR106W, strain vam3, stronger effect = lower value 1.02 | S. cerevisiae deletion strains, locus YOR136W, strain idh2, stronger effect = lower value 0.996 | S. cerevisiae deletion strains, locus YOR144C, strain elg1, stronger effect = lower value 0.99 | S. cerevisiae deletion strains, locus YOR184W, strain ser1, stronger effect = lower value 0.999 | S. cerevisiae deletion strains, locus YOR231W, strain MKK1, stronger effect = lower value 0.977 | S. cerevisiae deletion strains, locus YOR265W, strain rbl2, stronger effect = lower value 1.01 | S. cerevisiae deletion strains, locus YOR270C, strain vph1, stronger effect = lower value 1.04 | S. cerevisiae deletion strains, locus YOR290C, strain snf2, stronger effect = lower value 1 | S. cerevisiae deletion strains, locus YOR316C, strain cot1, stronger effect = lower value 0.999 | S. cerevisiae deletion strains, locus YPL051W, strain arl3, stronger effect = lower value 1.01 | S. cerevisiae deletion strains, locus YPL055C, strain LGE1, stronger effect = lower value 1.04 | S. cerevisiae deletion strains, locus YPL078C, strain atp4, stronger effect = lower value 1.01 | S. cerevisiae deletion strains, locus YPL106C, strain sse1, stronger effect = lower value 1.03 | S. cerevisiae deletion strains, locus YPL240C, strain hsp82, stronger effect = lower value 1.01 | S. cerevisiae deletion strains, locus YPL241C, strain CIN2, stronger effect = lower value 1.01 | S. cerevisiae deletion strains, locus YPL256C, strain CLN2, stronger effect = lower value 0.958 | S. cerevisiae deletion strains, locus YPR119W, strain clb2, stronger effect = lower value 0.993 | S. cerevisiae deletion strains, locus YPR141C, strain kar3, stronger effect = lower value 0.991 | S. cerevisiae deletion strains, locus YPR163C, strain tif3, stronger effect = lower value 1 | S. cerevisiae deletion strains, locus YPR167C, strain met16, stronger effect = lower value 0.997 | S. cerevisiae deletion strains, strain wtn01, stronger effect = lower value 1 | S. cerevisiae strains, strain wild type, stronger effect = lower value 1.02
